Compound activity deposited in PubChem by several laboratories.
IL1B cytotox: HUVEC cytotoxicity counter-screen, IL-1B stimulated; HUVEC cell count loss, Hoechst imaging; cell count reduction, % at 2 µM; hit rate 0.41% among 94,000;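 active means cell count reduction more than 3 SD above the screen-wide mean, cut at about 70% in these data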;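 further: normalized per plate to untreated control cells as the no-loss baseline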
Measles CPE: protection of cells from measles virus. protection (pct of control), % at 4 µM. Measles virus-infected cells, CPE protection, absorbance. hit rate 1.5% among 140,000; in the data active means protection mostly above about 24%, no sharp cut-off; inactive means mostly below about 26%
NFkB transloc inh: blocks IL-1B driven NFkB nuclear translocation in HUVEC cells; HUVEC IL-1B NFkB p65 nuclear translocation imaging; inhibition, % at 2 µM; hit rate 0.43% among 94,000; AID 796;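 active means inhibition above about 30% together with a positive call from visual inspection of the well image, limit read from the data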;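 further: nuclear over cytoplasmic p65 intensity ratio measured by imaging; 0% = IL-1B stimulated DMSO wells and 100% = unstimulated DMSO wells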
NFkB transloc pot: enhances IL-1B driven NFkB nuclear translocation; hit rate 0.3% among 94,000; AID 819; HUVEC IL-1B NFkB p65 nuclear translocation imaging; activation, % at 2 µM;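 active means activation above 40%, about the mean plus 3 SD, also judged a hit on visual image review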;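 further: percent activation is computed from the nuclear over cytoplasmic p65 intensity ratio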
An asterisk follows results filed as active; ? = inconclusive; / = not tested or not shown. Compounds with a hit are over-represented: about 2.1% of the library has one in this group of screens.

SMILES	IL1B cytotox	Measles CPE	NFkB transloc inh	NFkB transloc pot
Cc1cccc(NC(=O)Cc2cccs2)n1	-85	19	4	-4
Brc1ccc(-c2nnc3n2CCCCC3)cc1	-9	10	2	-2
Cc1ccccc1C(=O)Nc1ccccc1-n1cccc1	0	2	-40	40*
COc1cccc(-c2nc3n(n2)C(c2ccc4c(c2)OCO4)C(C(N)=O)=C(C)N3)c1 (stereo not given)	-64	35*	-5	7
Oc1c(/C=N/c2ncn[nH]2)ccc2ccccc12	17	8	-47	47*
COc1ccc(CNC(=O)C(c2ccco2)N(Cc2cccs2)C(=O)Cc2cccs2)cc1 (stereo not given)	-5	7	-41	41*
COc1cc2c(cc1NC(=O)c1cccc([N+](=O)[O-])c1)oc1ccccc12	78*	6	9	-9
CN(C)c1ccc(/C=N/NC(=O)Cn2nnc3ccccc32)cc1	/	4	/	/
CC(=O)Nc1ccc(-c2csc(NC(=O)C3CCN(S(=O)(=O)c4cccs4)CC3)n2)cc1	/	68*	/	/
CCN(CC)CCNC(=O)C(=O)NCC1OCCN1S(=O)(=O)c1ccc([N+](=O)[O-])cc1 (stereo not given)	/	4	/	/
O=C(CSc1ccc(Cl)cc1)Nn1cnnc1	18	17	-5	5
Cc1nc(Nc2ccc3c(c2)OCCO3)c2oc3ccccc3c2n1	5	13	-87	87*
Clc1ccc(Cl)c(-c2ccc(/C=N/c3ncn[nH]3)o2)c1	-13	2	2	-2
O=C/C(=C\Nc1ccc(Cl)cn1)c1nc2ccccc2o1	-9	4	4	-4
COc1ccc(NC(=O)Cn2cccc2)cc1Cl	27	41*	16	-16
O=C(C1CCCCN1S(=O)(=O)c1ccccc1)N1CCCCC1 (stereo not given)	10	4	52*	-52
CC(C)C(=O)Nc1cc(S(=O)(=O)Nc2cccc(Cl)c2)ccc1Cl	/	26	/	/
Cc1ccc2[nH]c(=O)c(CN(Cc3ccccc3)Cc3nnnn3C3CCCC3)cc2c1	72*	10	1	-1
CCCn1nc(C(=O)OCn2nnc3ccccc3c2=O)c2ccccc2c1=O	/	21	/	/
CCOC(=O)N1CCN(c2nc(C)c3c(n2)CC(C)CC3=O)CC1 (stereo not given)	-4	2	-40	40*
N#Cc1c(NC(=O)CSc2nc(-c3ccco3)cc(C(F)(F)F)n2)sc2c1CCCC2	-29	28	-5	5
COc1ccc(/C=N/NC(=O)CC2N=C(Cc3ccccc3)NNC2=O)cc1OC (stereo not given)	/	28*	/	/
O=C(CSc1nc2ccccc2o1)NCc1n[nH]c(=O)c2ccccc12	6	4	0	0
C=CCN1C(=O)N(/C=C/C)c2cccc3cccc1c23	-19	10	-5	5
Cn1c(=O)c2c(SCC(=O)N3CCCc4ccccc43)nc(CC(C)(C)C)nc2n(C)c1=O	2	5	-42	42*
SMILES	IL1B cytotox	Measles CPE	NFkB transloc inh	NFkB transloc pot
CC(=O)Nc1cccc(Oc2ncnc3scc(-c4ccc(C(C)C)cc4)c23)c1	/	60*	/	/
Cc1cc(Cl)ccc1Oc1nccc(N(C)C)c1C#N	18	76*	-1	1
Cn1c(=O)c(=O)n(C)c2cc(S(=O)(=O)N3CCN(c4ccccc4F)CC3)ccc21	/	6	/	/
CC1(C)CC(=O)C2=C(C1)NC(=O)CC2c1cccc(F)c1 (stereo not given)	0	43*	-93	?
O=C(O)C1C2C=CC(O2)C1C(=O)NCCCn1ccnc1 (stereo not given)	1	17	5	-5
c1ccc(-c2nc(N3CCN(c4ccccc4)CC3)nc(-n3ccnc3)n2)cc1	0	38*	6	-6
CCn1cc(C(=O)NCCCOC)c(=O)c2cc(S(=O)(=O)N(C)C)ccc21	-6	18	-10	10
CC1(C)CC(=O)c2c(nc3ccccc3c2N)C1	-28	27	-13	13
[O-]/[N+](=C\c1ccccc1)[C@@H]1CCCC[C@@H]1/[N+]([O-])=C/c1ccccc1	93*	9	12	-12
O=C(Nc1ccccc1C(=O)Nc1ccc2c(c1)OCO2)c1ccco1	-4	25*	-5	5
CCN(C(=O)COC(=O)c1cc(-c2ccccc2)nc2c1c(C)nn2-c1ccc(C)cc1)C1CCS(=O)(=O)C1 (stereo not given)	/	20	/	/
COc1ccc(OC)c(CN2C(=O)c3ccccc3C2C(=O)NCc2cccnc2)c1 (stereo not given)	/	3	/	/
Fc1ccc(-c2csc3ncnc(N4CCc5ccccc5C4)c23)cc1	/	6	/	/
Clc1ccc(-c2nnc3n2CCCCC3)cc1	/	79*	/	/
CCOC(=O)c1c(CC(C)C)csc1NC(=O)COC(=O)c1cc(OC)c(OC)cc1[N+](=O)[O-]	/	27	/	/
